In the library only some 0.47% were active in any assay of this set; here they are far more common.
MmCpn inh: inhibitors of Methanococcus maripaludis chaperonin TRiC (MmCpn); purified Mm-Cpn ATPase, ADP Transcreener TR-FRET; Potency, µM (doses to about 76.9 µM), for inactives: at the highest dose activity, negative = inhibition, usual class: inhibitors; 330,000 compounds, 0.031% hits; AID 504842; also: potency is read from the fitted curve at half-maximal effect; % is scaled to controls: 0 for no effect and ±100 for the full control effect; nearly all actives have a fitted effect of over 80% in size
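Purified archaeal Mm-CPN (25nM final) preincubated 10 min at 37degC with compound, then 10uM ATP for 30 min at 37degC; ADP measured by HTRF Transcreener TR-FRET; buffer 30 mM TRIS pH 7.4, 100mM KCl, 5mM MgCl2, 1mM DTT.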
Anesthetic bind: candidate novel general anesthetic via apoferritin binding. Potency, µM (doses to about 77.5 µM), without a hit: at the highest dose activity change, negative = displacement, most hits filed as inhibitors. apoferritin/1-aminoanthracene competitive binding, fluorescence. 350,000 compounds, 0.074% hits. P02791; also: potency is read from the fitted curve at half-maximal effect; % is scaled to controls: 0 for no effect and ±100 for the full control effect; nearly all actives have a fitted effect of over 20% in size
Target sequence (P02791 2-175 limits assumed): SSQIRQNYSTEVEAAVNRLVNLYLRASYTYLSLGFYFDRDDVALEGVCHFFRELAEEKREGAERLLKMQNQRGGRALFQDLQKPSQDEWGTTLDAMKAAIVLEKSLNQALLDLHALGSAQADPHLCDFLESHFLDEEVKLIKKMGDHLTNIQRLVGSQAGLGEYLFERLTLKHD
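Read-out: endpoint 1-AMA fluorescence, excitation 380 nm and emission 535 nm, after compounds sit 10 min at room temperature with 10 uM horse-spleen apoferritin in 50% saturated 1-AMA/PBS. Values come from four-parameter Hill fits.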
CCT chaperon mod: cytosolic chaperonin activity modulation. purified chaperonin ATPase assay, HTRF ADP detection, 30 min. activity change, % (test concentration not listed), hits read low. 360,000 compounds, 0.3% hits; in the data active = activity change below about -30%; also: % is scaled to controls: 0 for no effect and ±100 for the full control effect
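We incubate TRiC, 40 or 20 nM final, with library compounds at 76 uM and 10 uM ATP for 30 min at 37 °C. ADP formed is detected with Transcreener HTRF reagents after 30 min at room temperature.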
AT treatment: potential ataxia-telangiectasia treatment. F2112 A-T fibroblasts, KAP-1 phosphorylation AlphaLISA; neocarzinostatin DNA damage 30 min before lysis. Potency, µM (highest dose often 57.5 µM), for inactives: at the highest dose activation, hits mostly activators. 320,000 compounds, 0.19% hits; also: potency is read from the fitted curve at half-maximal effect; % of control where 0% means no effect; nearly all actives have a fitted effect of over 45% in size
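hTERT-immortalized A-T patient fibroblasts (F2112), 500 cells/well in OPTI-MEM, 1% FBS, got compounds for 60 min, then NCS for 30 min at 37C. Lysates were then assayed for phospho-KAP-1 by AlphaLISA (anti-pKAP1 donor, anti-KAP1 acceptor beads), 6 hr at 25C.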
Numbers without * were called inactive; i = inactive; ? = inconclusive; . = no result given; [ ] = dose if it differs, or a comment. Unless noted, calls follow the shape of the dose curve; as a rule, active = well fitted curve in the direction sought with a large enough effect; inconclusive = small, poorly fitted or top-dose-only effect, or another doubt; inactive = no such curve, though single readings can be large; an effect the other way counts as inactive or inconclusive.

SMILES | MmCpn inh | Anesthetic bind | CCT chaperon mod | AT treatment
OC(CN1CCN(c2cccc(Cl)c2)CC1)C(c1ccccc1)c1ccccc1 (stereo unspecified) | 2% | . | -44* | -2%
CC(=O)OCOC(c1ccc2ccccc2c1)P(=O)(OCOC(C)=O)OCOC(C)=O (stereo unspecified) | . | -3% | . | .
O=C(CSc1ccc(Br)c2cccc(Cl)c12)Nc1ccc(S(=O)(=O)Nc2nccs2)cc1 | ? | 2% | -37* | -2%
O=C(O)c1ccccc1NC(=O)C(Cc1ccccc1)N1C(=O)c2ccccc2C1=O (stereo unspecified) | 3% | -5% | -32* | -1%
CCc1nnc(NC(=O)c2oc3ccc(Br)cc3c2C)s1 | -1% | . | -34* | 6%
N#CCN1C(=O)C(=O)N(Cc2cccc(Cl)c2)C1=O | -2% | 1% | -3 | 0.71µM*
CCc1ccc(CNC(=O)Cn2nc(-c3ccccc3)ccc2=O)cc1 | -1% | 11µM* | -5 | 2%
C=C(C)C(O)/C=C/C=C/c1ccccc1 (stereo unspecified) | . | -8%[15.3 µM] | . | .
Cc1noc(C)c1COc1ccccc1C(=O)N1CCN(S(=O)(=O)c2cccc([N+](=O)[O-])c2)CC1 | -1% | . | -57* | -7%
COc1ccc(S(=O)(=O)N(C(=O)c2ccncc2)c2ccc3oc4c(c3c2)CCCC4)cc1 | 1% | -10% | -42* | 4%
CCN1C(=O)[C@H]2[C@@H](c3ccc(-c4ccc(Cl)c(Cl)c4)cc3)N[C@@](CC(C)C)(C(=O)OC)[C@H]2C1=O | -23% | . | 1 | 35µM*
Cc1ccc(N2CCn3c2nc2c3c(=O)n(CCCc3ccccc3)c(=O)n2C)cc1 | . | -19% | . | .
Nc1c(C(=O)Nc2nc3ccccc3s2)sc2nc(-c3cccs3)ccc12 | -20% | 9% | -1 | 16µM*
CC1CCC2C(=O)OC(CO)CN2C1c1ccc(Br)cc1 (stereo unspecified) | . | -7%[15.3 µM] | . | .
C=CCC(C)(NCc1ccccc1)c1ccc(C)cc1 (stereo unspecified) | 1% | -10% | -1 | 40µM*
O=c1[nH]cc(CCCc2ccccc2)c(=O)[nH]1 | . | . | -49* | .
CN(Cc1ccc(Cl)cc1)C(=O)c1ccccc1SCC(=O)N1CCCC1 | 1% | . | -50* | 5%
CN(CC(=O)Nc1ccc(Cl)c(C(F)(F)F)c1)C(=O)c1ccccc1SCC(=O)N1CCCC1 | . | . | -1 | .
CC(C)Oc1cccc(C(=O)Nc2ccc(-c3nc4cc(Cl)cc(Cl)c4o3)cc2)c1 | . | 3% | . | .
Cc1ccc2nc(NCCCO)nc(-c3ccccc3)c2c1 | 0% | i | -1 | .
COc1cccc(N2CCN(C(=O)Cn3ncc4c(=O)oc5ccccc5c43)CC2)c1 | . | -5% | . | .
Cc1ccccc1N(C)C(=O)c1noc2c1COc1ccccc1-2 | . | -7% | . | .
CCCCn1cnc2c(oc3nc4c(cc32)CCCC4)c1=O | 1% | -5% | 1 | 15%
CCOC(=O)c1c(C)[nH]c(C(=O)/C(C#N)=C/c2ccc(OCC)cc2)c1C | 0% | -5% | -119* | 3%
COc1cccc(NC(=O)c2cn(C3CCCCC3)c(=O)c3c2c2ccccc2n3C)c1 | . | 199% | . | .
SMILES | MmCpn inh | Anesthetic bind | CCT chaperon mod | AT treatment
CCC1Sc2ccccc2N(CC(=O)NCc2ccc(C)cc2)C1=O (stereo unspecified) | . | -6% | . | .
CCOc1ccc(C(=O)OCc2nnc(-c3cccs3)o2)cc1OC | -2% | -20% | -72* | 2%
Cc1ccccc1CN(C)CC(=O)NC(C)CCc1ccccc1 (stereo unspecified) | 0% | -19% | -94* | 9%
COC(=O)c1c(-c2ccccc2OC)sc2cc3c(cc12)OCO3 | ? | . | -1 | 15%
Cc1cc(C(=O)CSc2cccc[n+]2[O-])c(C)n1-c1ccccc1 | -3% | -7% | -38* | -3%
Cc1ccc(C(=O)n2nc(-c3ccccc3)nc2NCc2ccco2)cc1 | -3% | -22% | -60* | -4%
Cn1c(SCc2ccc(C#N)cc2Cl)nc2ccccc21 | -3% | ? | -36* | 3%
O=C(Nc1cccc(/C=C/c2nc3ccccc3c(=O)[nH]2)c1)c1ccccc1Cl | -1% | 8% | -8 | -5%
Cc1ccc(Nc2ccc(C(N)=O)cc2[N+](=O)[O-])cc1C | -1% | -21% | 0 | 25µM*
O=C(/C=C/c1ccc2c(c1)OCCCO2)c1ccccc1O | -1% | ? | 3 | 18%
S=c1[nH]nc(C2CCCCC2)n1/N=C/c1ccc(Br)cc1 | -1% | 5% | -2 | 13µM*
CCN(CC)c1ccc2cc(-c3nc(-c4ccc(OC)cc4)cs3)c(=O)oc2c1 | -4% | -6% | 0 | 25µM*

Screening data from PubChem.
